Bioassay records from PubChem.
PP1 counter – blocks human PP1-alpha phosphatase, a PP5 counter-screen; inhibition, % at 6.7 µM; purified PP1alpha, OMFP fluorescence; AID 2235; 320,000 tested, 0.9% active; P62136;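 active means inhibition above the mean inhibition of all tested compounds plus 3 SD, computed separately for each screening campaign, cut at about 15% in these data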
PP5 inh – PP5 (human) phosphatase inhibition. P53041. purified PP5c, OMFP substrate fluorescence. inhibition, % at 6.7 µM. 320,000 tested, 0.18% active. AID 1987;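 active means inhibition above the campaign's mean inhibition across all tested compounds plus 3 SD, cut at about 9.5% in these data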;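 further: 0% = DMSO only and 100% = 100 µM cantharidin control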
Target sequence (P53041 whole entry, looked up): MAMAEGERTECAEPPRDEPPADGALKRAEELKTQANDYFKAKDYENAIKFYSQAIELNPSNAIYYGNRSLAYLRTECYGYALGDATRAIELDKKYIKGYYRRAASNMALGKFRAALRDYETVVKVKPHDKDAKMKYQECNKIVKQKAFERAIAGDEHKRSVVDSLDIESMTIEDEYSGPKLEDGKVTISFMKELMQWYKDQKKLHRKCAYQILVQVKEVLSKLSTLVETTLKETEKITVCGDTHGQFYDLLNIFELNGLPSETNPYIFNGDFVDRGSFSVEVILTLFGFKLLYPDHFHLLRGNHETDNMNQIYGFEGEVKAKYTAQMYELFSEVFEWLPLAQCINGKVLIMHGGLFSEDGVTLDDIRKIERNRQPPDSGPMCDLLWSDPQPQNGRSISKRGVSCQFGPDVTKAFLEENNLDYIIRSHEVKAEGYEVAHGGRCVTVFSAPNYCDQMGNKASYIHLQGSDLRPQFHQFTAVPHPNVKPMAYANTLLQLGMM
PAFAH1B2 FP inh – inhibitors of human PAFAH1B2 | P68402 | recombinant PAFAH1B2, FP-rhodamine activity probe, fluorescence polarization | inhibition, % at 3.39 µM | 340,000 tested, 1.2% active | AID 492953;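 active means inhibition above the mean of all tested compounds plus 3 SD, cut at about 24% in these data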;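 further: 0% = enzyme with DMSO and 100% = wells lacking PAFAH1B2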
PAFAH1B3 FP inh – inhibitors of human PAFAH1B3; Q15102; recombinant PAFAH1B3, FP-rhodamine probe, fluorescence polarization; inhibition, % at 3.39 µM; 340,000 tested, 0.28% active;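 active means inhibition above the screen-wide average of all tested compounds plus 3 SD, cut at about 25% in these data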;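 further: 0% = enzyme with DMSO only and 100% = wells lacking PAFAH1B3 protein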
pPAFAH FP inh – inhibitors of human plasma PAF acetylhydrolase (pPAFAH). Q13093. recombinant pPAFAH, FP-rhodamine probe fluorescence polarization. inhibition, % at 3.39 µM. 330,000 tested, 1.5% active;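 active means inhibition above the mean inhibition across the screen plus 3 SD, cut at about 25% in these data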;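 further: inhibitors block binding of the rhodamine activity-based probe so polarization drops; 0% = enzyme with DMSO and 100% = wells lacking pPAFAH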
PAFAH2 FP inh – inhibitors of human PAFAH2. Q99487. inhibition, % at 3.39 µM. recombinant PAFAH2, FP-rhodamine activity probe, fluorescence polarization. 340,000 tested, 0.99% active;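 active means inhibition above the mean over all tested compounds plus 3 SD, cut at about 30% in these data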;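 further: inhibitors block probe labeling of enzyme so polarization drops; 0% = enzyme with DMSO and 100% = wells lacking PAFAH2 protein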
PP1 inh confirm – confirmation of human PP1 phosphatase inhibitors. inhibition, % at 6.7 µM. shares compounds with PP1 counter. 1,900 tested, 52% active. purified PP1alpha, OMFP substrate fluorescence;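 active means mean PP1 inhibition above a set limit taken from the earlier primary screen, cut at about 15% in these data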
PP5 counter – counter-screen for PP1 inhibitors: human PP5 phosphatase inhibition; shares compounds with PP1 counter; purified PP5c, OMFP fluorescence; inhibition, % at 6.7 µM; 1,900 tested, 4% active; AID 2360;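 active means mean PP5 inhibition over triplicate wells above about 9.5% taken from the earlier PP1 screen, limit read from the data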
Numbers without * were called inactive; nt = no result given. A selection: hits, their analogues and other compounds. The true share with any hit is near 3.4%.

SMILES	PP1 counter	PP5 inh	PAFAH1B2 FP inh	PAFAH1B3 FP inh	pPAFAH FP inh	PAFAH2 FP inh	PP1 inh confirm	PP5 counter
Cc1nnc(NC(=O)c2cc(-c3ccco3)nc3ccccc23)s1	29.7*	-0.7	2.9	6.9	27.2*	5.8	5.9	-0.4
O=C1OC(c2ccccc2)c2ccc3ccccc3c21 (stereo unspecified)	18.8*	3.7	-0.7	1.4	5.7	8.1	-1.6	-1.7
CCOc1cc(/C=C2/NC(=O)N(CC(=O)Nc3cccc(C)c3)C2=O)ccc1OC	-0.7	0.8	-4.4	-11.3	0.2	-16.1	nt	nt
COc1cc([N+](=O)[O-])cc(/C=N/NC(=O)c2ccc(NC(=O)c3ccc(C)cc3)cc2)c1O	nt	nt	3.3	19.4	nt	-5.4	nt	nt
COCC(=O)Nc1ccccc1C#N	-0.1	-2.4	-1.2	-1.2	-0.3	-6.5	nt	nt
O=C(NCc1ccccc1)c1cccc(COc2cc(Cl)ccc2Cl)c1	2.2	1.3	8.0	2.0	-6.0	-15.4	nt	nt
COC(=O)CCC(=O)OC1(C)C(=O)C2=CN(C3CCCC3)C(c3ccc(OC)cc3)=CC2=C(Br)C1=O (stereo unspecified)	17.1*	9.7*	6.8	5.8	14.3	0.7	15.1	34.7*
COC(=O)c1ccc(CNC(=O)c2ccc(COc3ccccc3)cc2)cc1	26.1*	0.3	0.5	1.1	-6.3	-13.7	23.8*	-2.5
N#Cc1c(NC(=O)CSc2nnc(-c3ccco3)n2-c2ccccc2)sc2c1CCC2	6.6	1.1	2.8	2.3	13.2	7.7	nt	nt
NC(=O)c1nn(-c2ccccc2)nc1NC(=O)CN1CCCCC1	47.4*	4.3	2.5	-0.6	2.7	-10.2	-5.0	-6.2
O=C(O)C1CCCCC1C(=O)NCc1ccccn1 (stereo unspecified)	-1.0	-1.3	9.8	11.0	2.0	7.3	nt	nt
CCn1cc(C(=O)O)c(=O)c2cc(F)c(N3CCN(C(=S)Nc4ccccc4OC)CC3)cc21	24.6*	2.0	-7.1	-6.0	3.0	-0.4	14.8	-4.0
COc1ccc(S(=O)(=O)N2CCOCC2)cc1NC(=O)c1ccc(S(=O)(=O)N(C)c2ccccc2OC)cc1	nt	nt	-5.0	-4.0	nt	4.3	nt	nt
Cc1ccn2c(Nc3ccccc3C)c(-c3ccccn3)nc2c1	32.1*	4.0	11.6	4.1	16.3	6.7	38.7*	3.3
c1ccc(-c2cc(-c3nnc4n3N=C(c3ccc5ccccc5c3)CS4)[nH]n2)cc1	30.5*	4.5	-1.9	-12.4	-3.3	-11.8	22.5*	-2.3
CCCCCCCCCCCCN1[C@@H](CC(C)=O)c2cc(C(F)(F)F)ccc2S1(=O)=O	-2.0	2.7	4.8	5.5	5.1	-10.2	nt	nt
Cc1ccn2c(Nc3ccccc3)c(-c3ccccn3)nc2c1	30.7*	2.2	0.1	4.5	5.9	-2.8	33.0*	-0.9
CCC(C)c1ccc(S(=O)(=O)N2CCN(C(=O)c3ccc(Cl)c(S(=O)(=O)N4CCOCC4)c3)CC2)cc1 (stereo unspecified)	nt	nt	-1.1	-0.7	nt	9.2	nt	nt
CCOC(=O)c1sc(N2C(=O)C(O)=C(C(=O)c3ccc(C)o3)C2c2cccc([N+](=O)[O-])c2)nc1C (stereo unspecified)	35.0*	2.9	2.8	11.1	12.6	47.5*	20.7*	-2.4
COc1ccc(-c2ccc3c(N)c(C(=O)c4cccc(OC)c4)sc3n2)cc1	29.8*	6.9	-2.2	-0.3	34.4*	1.7	25.5*	-3.4
CCC(C)[C@H]1COCCS(=O)(=O)N1Cc1ccccc1 (stereo partly specified)	0.9	0.5	10.2	-4.3	5.0	-5.2	nt	nt
O=C(O)c1cccc(S(=O)(=O)Nc2ccccc2Cl)c1	-3.9	1.3	4.6	-4.2	4.3	3.2	nt	nt
CCOC(=O)C1=C(c2ccccc2)N=c2s/c(=C\c3ccco3)c(=O)n2C1c1cccs1 (stereo unspecified)	20.9*	1.1	8.4	8.4	29.1*	3.1	19.0*	-2.1
O=C(/C=C/c1ccccc1)NCCc1ccccc1	35.3*	-0.2	5.4	12.1	22.5	2.6	-1.1	-4.8
Cc1cc(C)cc(C(=O)OCC(=O)NCc2cccs2)c1	-6.4	3.5	-1.6	1.9	4.7	10.5	nt	nt
SMILES	PP1 counter	PP5 inh	PAFAH1B2 FP inh	PAFAH1B3 FP inh	pPAFAH FP inh	PAFAH2 FP inh	PP1 inh confirm	PP5 counter
NC(=O)/C(=N\OC(=O)c1ccco1)c1nc(-c2ccc(Br)cc2)cs1	27.2*	5.2	14.8	24.9	32.2*	6.6	6.3	-1.8
O=C(Cc1cc(=O)[nH][nH]1)N/N=C/c1ccccc1Cl	3.0	1.0	nt	nt	5.3	nt	nt	nt
CCN(CC)C(=O)CSc1ncnc2c(-c3cccs3)nsc12	25.4*	2.6	-3.2	-1.8	19.8	2.6	5.7	-2.9
Oc1c(Cl)cc(Cl)cc1C=Nc1ccc(N2CCOCC2)cc1	-5.0	0.0	4.8	6.5	13.2	-4.6	nt	nt
CC(C)C(NS(=O)(=O)c1cccs1)C(=O)N1CCC(C(N)=O)CC1 (stereo unspecified)	-1.7	1.7	-5.0	4.4	1.0	-5.8	nt	nt
COC(=O)c1ccc(OCC(=O)NC2CCCCCCC2)cc1	nt	nt	5.4	6.2	5.4	3.4	nt	nt
COc1ccc(OC)c(/C=C/c2ccc3cccc(O)c3n2)c1	18.7*	4.0	1.5	-0.2	-1.2	0.9	18.3*	-2.0
Clc1ccc2c(N/N=C/c3ccccc3Br)ccnc2c1	11.5	3.3	-4.8	2.1	-1.2	-6.0	nt	nt
O=C(Nc1ccc(F)cc1)OCCOc1ccc([N+](=O)[O-])cc1	3.2	4.1	5.1	5.4	-4.1	-3.0	nt	nt
CC(Oc1cc2oc(=O)c3c(c2cc1Cl)CCC3)C(=O)NCCCn1ccnc1 (stereo unspecified)	-0.1	0.1	3.1	6.0	2.7	1.0	nt	nt
